HP1b binding inh = inhibitors of HP1-beta chromodomain binding to methylated histone tails; 390,000 tested, 0.56% active; AID 540317; Potency, µM (highest dose often 114 µM), for inactives: at the highest dose activity change, negative = inhibition, usual class: inhibitors; AlphaScreen HP1-beta / biotin-H3K9me3 peptide binding; further: nearly all actives have a fitted effect of over 70% in size
Target sequence (P83916 whole entry, looked up): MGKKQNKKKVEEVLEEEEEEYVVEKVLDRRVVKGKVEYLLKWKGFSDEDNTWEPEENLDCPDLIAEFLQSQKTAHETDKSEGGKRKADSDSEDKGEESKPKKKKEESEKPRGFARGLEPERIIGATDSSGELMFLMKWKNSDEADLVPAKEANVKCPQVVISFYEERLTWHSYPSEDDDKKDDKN
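HP1-beta protein (50 nM final) preincubated 30 min at room temperature with biotinylated H3(1-18)K9me3 peptide (50 nM) in PBS pH 7.4, 0.01% Tween-20, then compound added for 30 min. AlphaScreen streptavidin donor/nickel chelate acceptor beads (10 ug/mL final), 30 min dark, luminescence read.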
BAZ2B block = blocks human BAZ2B. Potency, µM (highest dose often 114 µM), for inactives: at the highest dose activity change, negative = inhibition, hits mostly inhibitors. AID 504333. AlphaScreen BAZ2B-H3K14Ac peptide displacement. Q9UIF8. 360,000 tested, 4.4% active; further: on the % scale 0 is the no-effect control and ±100 the full control effect; nearly all actives have a fitted effect of over 60% in size
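Compounds, titrated to a top concentration of 110 uM, were incubated 30 min at room temperature with preformed BAZ2B/acetyl-K14 H3 peptide complex (50 nM each). Proximity signal was measured by AlphaScreen after 20 min with beads.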
PLK1 PBD block = blocks phosphopeptide binding to human PLK1 polo-box domain; 360,000 tested, 2.8% active; Potency, µM, without a hit: max response, negative = inhibition, usual class: inhibitors; Plk1 PBD binding of FITC phosphopeptide, fluorescence polarization; further: series mostly up to about 57 µM; on the % scale 0 is the no-effect control and ±100 the full control effect; nearly all actives have a fitted effect of over 65% in size
VDR inh = inhibitors of human vitamin D receptor. P11473. 400,000 tested, 0.93% active. Potency, µM, inactives show max response, negative = inhibition, hits mostly inhibitors. VDR-SRC2-3 peptide fluorescence polarization, 2 h; further: on the % scale 0 is the no-effect control and ±100 the full control effect
Target sequence (P11473 whole entry, looked up): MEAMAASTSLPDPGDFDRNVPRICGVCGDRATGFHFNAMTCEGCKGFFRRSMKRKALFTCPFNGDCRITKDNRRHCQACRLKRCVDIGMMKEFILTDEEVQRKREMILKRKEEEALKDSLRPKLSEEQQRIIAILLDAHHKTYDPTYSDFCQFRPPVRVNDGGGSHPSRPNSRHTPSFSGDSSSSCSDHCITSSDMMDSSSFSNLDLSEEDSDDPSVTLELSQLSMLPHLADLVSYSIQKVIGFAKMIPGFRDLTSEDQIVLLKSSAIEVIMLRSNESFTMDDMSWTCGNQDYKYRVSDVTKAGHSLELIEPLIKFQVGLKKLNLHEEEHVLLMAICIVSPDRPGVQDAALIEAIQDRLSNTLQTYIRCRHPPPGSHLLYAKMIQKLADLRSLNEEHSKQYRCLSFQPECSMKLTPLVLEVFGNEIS
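Compounds are added to VDR with labelled SRC2-3 coactivator peptide and held 2 h at room temperature. Inhibition of the VDR–peptide interaction is then read as a change in fluorescence polarization.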
L3MBTL1 block = L3MBTL1 (human) inhibition. Potency, µM (top dose mostly 57.1 µM), inactives show at the highest dose activity, negative = inhibition, usual class: inhibitors. AlphaScreen L3MBTL1–H3K9me1 peptide binding. Q9Y468. AID 485360. 230,000 tested, 0.66% active; further: on the % scale 0 is the no-effect control and ±100 the full control effect; nearly all actives have a fitted effect of over 60% in size
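Displacement of a biotinylated histone H3(1-15) peptide monomethylated at Lys9 (75 nM) from L3MBTL1 (50 nM) was measured by AlphaScreen after a 30 min room-temperature compound incubation; cefsulodin titration served as intraplate control.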
JMJD2A Tudor = JMJD2A Tudor domain (human) inhibition; O75164; AlphaScreen JMJD2A-Tudor / H3K4me3 peptide binding; Potency, µM (top dose mostly 114 µM), inactives show top-dose activity change, negative = inhibition, actives largely listed as inhibitors; 390,000 tested, 4.4% active; AID 504339; further: on the % scale 0 is the no-effect control and ±100 the full control effect; nearly all actives have a fitted effect of over 50% in size
An asterisk follows results filed as active; ? = inconclusive; nt = not tested or not shown; ! = a repeat was not active; [ ] = remark or other dose. Compounds with a hit are over-represented: about 6.9% of the library has one in this group of screens. The call rests on the fitted dose curve; in most records, active means well fitted curve in the direction sought with a large enough effect; inconclusive means small, poorly fitted or top-dose-only effect, or another doubt; inactive means no such curve, though single readings can be large; an effect the other way counts as inactive or inconclusive. Potency means the concentration at half of the fitted maximal effect.

SMILES | HP1b binding inh | BAZ2B block | PLK1 PBD block | VDR inh | L3MBTL1 block | JMJD2A Tudor
O=C1NC(=O)C(=Cc2ccc(OCCOc3ccc([N+](=O)[O-])cc3)cc2)C(=O)N1 | -4% | 45µM* | 2.7µM* | 50µM* | 40µM* | 50µM*
COCCn1c(SCc2ccccc2Cl)nc2c1c(=O)[nH]c(=O)n2C | -7% | nt | ? | -4% | -1% | -20%
CCOC(=O)[C@]12Cc3cc(OC)ccc3[C@H]1N(C)C(=O)c1cc(OC)ccc12 | nt | nt | 9.5µM* | nt | nt | nt
Cc1c(N=Nc2c(O)[nH]c(=O)[nH]c2=O)c(=O)n(-c2ccccc2)n1C | 67% | 3.2µM* | 1% | 0% | -23% | 13µM*
Nc1c(C(=O)NCC2CCCO2)c2nc3ccccc3nc2n1Cc1ccco1 (configuration not stated) | 96% | 9% | -14% | 8% | 14% | 32%
COc1ccc(NC(=O)C(=O)NNC(=O)C(C)Oc2ccc(Cl)cc2Cl)cc1 (configuration not stated) | 20% | -10% | -13% | 14% | 3% | ?
COc1ccc(OC)c([C@H](O)[C@H](C)N)c1 | nt | nt | nt | 6% | nt | nt
CCN(CC)C(=O)N[C@H]1C[C@@H]2c3cccc4[nH]cc(c34)C[C@H]2N(C)C1 | -23% | -30% | -17% | 9% | -10% | ?
Cn1cccc1/C=C1\C(=O)NC(=O)N(Cc2ccco2)C1=O | 45µM* | 56µM* | 24µM* | -29% | nt | 56µM*
COc1ccc(CCN(C)Cc2ccc(F)cc2F)cc1OC | ? | ? | -5% | -2% | nt | 4µM*
CC1(C)OC(c2ccccc2)=C/C(=C/C=C2C(=O)NC(=O)NC2=O)O1 | -4% | -37% | 27% | -8% | nt | -31%
CCn1c(O)c(C=NCc2cccs2)c(=O)[nH]c1=O | -3% | -4% | 15µM* | ? | 14% | ?
CC[C@H](C)[C@H](NC(=O)[C@@H](N)Cc1ccc(O)cc1)C(=O)NCC(=O)N[C@@H](CO)C(=O)N[C@@H](CCCN=C(N)N)C(N)=O | nt | nt | nt | 9% | nt | nt
Cc1ccc(N)c(C(=O)c2ccc(Br)cc2)c1 | ? | 40µM* | -10% | -5% | nt | 28µM*
COc1ccc(N2C(=O)/C(=C/c3cc(C)n(-c4ccc(C)cn4)c3C)C(=O)NC2=S)c(OC)c1 | -12% | ? | 30µM* | -10% | ? | 40µM*
C=CCN1C[C@@H](C)N([C@H](c2ccc(C(=O)N(CC)CC)cc2)c2cccc(OC)c2)C[C@@H]1C | nt | nt | nt | -7% | nt | nt
CC1CC2OC2/C=C\C=C/C(=O)Cc2c(Cl)c(O)cc(O)c2C(=O)O1 (configuration not stated) | nt | nt | nt | 45µM* | nt | nt
C=CCN1C(=O)NC(=O)/C(=C/c2ccc(OC)c(COc3ccc(NC(C)=O)cc3)c2)C1=O | 30% | -9% | 11µM* | 79µM* | 2% | -23%
Cc1ccc(N2C(=O)NC(=O)/C(=C\c3cc(C)n(-c4ccc(C(=O)O)cc4)c3C)C2=O)cc1 | 21% | -33% | ? | -3% | nt | -24%
NCCc1cccc(O)c1 | nt | nt | nt | 12% | nt | nt
CC[C@H](C)/C=C(C)/C=C/C1=CC2=C(Cl)C(=O)[C@@](C)(OC(C)=O)C(=O)C2=CO1 | 50µM* | nt | 1.1µM* | 40µM* | nt | 56µM*
Cc1c(Cl)cccc1N1C(=O)NC(=O)/C(=C\c2cc(C)n(-c3cccc(C(=O)O)c3C)c2C)C1=O | 8% | ? | 27µM* | 7% | -12% | -17%
CCCCC/C=C\C/C=C\C/C=C\C/C=C\CCCC(=O)NCC(=O)O | nt | nt | nt | 40µM*! | nt | nt
Cc1ccc(N2C(=O)NC(=O)/C(=C\C=C\c3ccco3)C2=O)cc1 | 14% | -33% | 1.9µM* | ? | nt | -24%
O=C(CN1CCOCC1)Nc1ccc(Br)cc1C(=O)c1ccccc1 | 8% | 1% | -6% | 0% | 7% | -10%
SMILES | HP1b binding inh | BAZ2B block | PLK1 PBD block | VDR inh | L3MBTL1 block | JMJD2A Tudor
Cc1c(C=C2C(=O)NC(=O)NC2=O)c(=O)n(-c2ccccc2)n1C | 18% | -14% | ? | 4% | 12% | ?
CCCCC/C=C\C/C=C\C/C=C\C/C=C\CCCC(=O)N(Cc1ccc(O)c(Cl)c1)Cc1ccc(O)c(Cl)c1 | nt | nt | nt | 14µM* | nt | nt
CCC(C)/C=C(C)/C=C/C1=CC2=C(Cl)C(=O)C(C)(OC(C)=O)C(=O)C2=CO1 (configuration not stated) | ? | 25µM* | -30% | -16% | ? | 35µM*
Nc1nonc1-n1nnc(C(=O)N/N=C/c2ccc3c(c2)OCO3)c1CSc1ccccc1 | 52% | -6%[57.1 µM] | -8% | -1% | nt | 1%
CC1(c2ccc(Cl)cc2Cl)OCC(Cn2cncn2)O1 (configuration not stated) | -2% | 71µM* | -12% | -3% | 1% | -15%
CCC(C)N1C(=O)/C(=C\c2ccc(N3CCCCCC3)cc2)C(=O)NC1=S (configuration not stated) | ? | 45µM* | ? | -8% | -7% | ?
COc1cc(C(=O)O)cc(OC)c1OC | 48% | nt | -1% | -9% | nt | -2%
CSc1ccc(CN2CCN(C(=O)Cc3ccccc3)CC2)cc1 | ? | nt | -13% | -8% | nt | 20µM*
CCc1nn2c(=O)c(C)c(N3CCNCC3)nc2s1 | nt | nt | nt | nt | nt | -3%
COc1ccc(CCNCc2ccc(C)s2)cc1OC | 5% | -18% | -5% | -12% | 4% | -23%
Cc1ccc(CNCCc2ccc(F)cc2)s1 | 33% | -14% | 1% | -8% | 9% | -1%
COc1ccc(OCC#CCN2CCC(C)CC2)cc1 | 35µM* | 28µM* | -11% | -13% | -3% | -32%
Cc1ccc(/C=C2/C(=O)NC(=O)N(CCc3ccc(F)cc3)C2=O)s1 | 32% | 1% | 0.95µM* | ? | 3% | ?
O=C1c2ccccc2C(=O)N1SC1CCCCC1 | -8% | 2% | 1.9µM* | 20µM* | 3% | ?
CCN(CC)C(=O)N[C@@H]1C=C2c3cccc4[nH]cc(c34)C[C@H]2N(C)C1 | nt | nt | nt | 40µM* | nt | nt
CN1CCN(c2ccc(/C=C3\C(=O)NC(=S)N(c4cccc(Br)c4)C3=O)o2)CC1 | ? | 40µM* | 105% | ? | -20% | ?
CC(=O)O[C@H]1C[C@H](O[C@H]2[C@@H](O)CC(O[C@H]3[C@@H](O)C[C@H](O[C@H]4CC[C@@]5(C)[C@H](CC[C@@H]6[C@@H]5CC[C@]5(C)[C@@H](C7=CC(=O)OC7)CC[C@]65O)C4)O[C@@H]3C)O[C@@H]2C)O[C@H](C)[C@H]1O[C@@H]1O[C@H](CO)[C@@H](O)[C@H](O)[C@H]1O (some centres not stated) | nt | nt | nt | 1% | nt | nt
CCCNC(=O)c1cnn2c(C)c(Cc3c(C)cc(C)cc3C)c(C)nc12 | 12% | 10% | nt | 1% | nt | ?
CC[C@@]1(C(=O)OC)N[C@H](CN(C)C(=O)Nc2ccc(F)cc2)[C@@H]2C(=O)N(Cc3ccccc3)C(=O)[C@@H]21 | 65% | nt | -2% | -5% | 5% | -18%
O=C(C(=C1N(Cc2ccc(Cl)nc2)CCN1Cc1ccc(Cl)nc1)[N+](=O)[O-])C(Cl)Cl | 55% | -11% | ? | -5% | nt | 0%
Cc1cc(/C=C2\C(=O)NC(=O)N(c3ccc(F)cc3)C2=O)c(C)n1-c1ccc(C(=O)O)cc1 | 11% | ? | ? | -5% | ? | -21%
O=C1NC(=O)c2c1c1c3ccccc3n3c1c1c2c2ccccc2n1C1CCC3O1 | nt | nt | nt | 3% | nt | nt

Assay outcomes as filed in PubChem BioAssay.
